Experimental data published in PubChem BioAssay.
Several values for one entry are separate records, joined by “and”; a condition that tells them apart may be missing. Equal values may be shown once. A number with no mark means an inactive call. Records with an inconclusive call do not appear. Activity calls are given as the source filed them.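 Rule for the calls, unless noted: active = thallium flux through the channel raised or lowered by more than 3 SD from vehicle-only wells, actives on both sides; inactive = the rest.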

Key:
[1] = signal quenchers or enhancers, Cy5 substrate/SSB – biochemical, NIH Clinical Collection, E. coli SSB, artefact control for HCV NS3 helicase inhibitor project (AID 743268; call rule not given here); details: Cy5-oligo bound E. coli SSB, fluorescence interference
[2] = test system: Hepatitis C virus NS3 helicase; test: blockers of NS3h binding to DNA – biochemical, fluorescence polarization, NIH Clinical Collection, primary screen (AID 743270; call rule not given here); details: NS3 helicase binding to Cy5-dT15 DNA, active compounds read high, concentration not given here
[3] = molecular target: Single-stranded DNA-binding protein (Escherichia coli (strain K12)) (UniProt P0AGE0); test: SSB-ssDNA binding inhibitors – biochemical, fluorescence polarization, NIH Clinical Collection, counter-screen for HCV NS3 helicase inhibitor project (AID 743271; in the data active = inhibition above about 28%); details: E. coli SSB-DNA binding, active compounds read high, concentration not given here
[4] = compounds distorting NS3 helicase fluorescence signal – biochemical, NIH Clinical Collection, artefact control for HCV NS3 helicase inhibitor project (AID 743272; call rule not given here;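 note: HCV NS3 helicase with a Cy5 labelled single stranded DNA probe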); details: fluorescence interference counterscreen, HCV NS3 helicase assay; active compounds read low
[5] = test system: Aerobactin synthetase IucA (Klebsiella pneumoniae); test: inhibition of K. pneumoniae IucA enzyme – biochemical, Tocris library, absorbance (AID 1345561; call rule not given here;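 note: 100% = enzyme without compound and 0% = no enzyme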); details: purified IucA enzyme assay, absorbance (OD) read-out; active compounds read low;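 tested at 8 µM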
F380Y/beta1 = test: BK channel mutant inhibitors and activators – cell-based, U2OS BacMam, thallium flux, beta subunits, selectivity assay, profiling panel (AID 1259406); details: U2OS BacMam BK variants, at 30 µM;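 note: initial slope of Thallos dye fluorescence rise after thallium is added; log ratio against the mean of 0.3% DMSO vehicle wells on the same plate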
F380Y/beta4 = test: as above; details: U2OS BacMam BK variants, at 30 µM
[6] = molecular target: Calcium-activated potassium channel subunit alpha-1 (Homo sapiens) + Leucine-rich repeat-containing protein 26 (Homo sapiens) (UniProt Q12791+Q2I0M4); test: as above; details: U2OS BacMam BK variants, F380Y/Slo1WT/gamma1, at 30 µM
Sequence of Calcium-activated potassium channel subunit alpha-1 (Homo sapiens) + Leucine-rich repeat-containing protein 26 (Homo sapiens) (Q2I0M4 whole entry, looked up, one chain of several): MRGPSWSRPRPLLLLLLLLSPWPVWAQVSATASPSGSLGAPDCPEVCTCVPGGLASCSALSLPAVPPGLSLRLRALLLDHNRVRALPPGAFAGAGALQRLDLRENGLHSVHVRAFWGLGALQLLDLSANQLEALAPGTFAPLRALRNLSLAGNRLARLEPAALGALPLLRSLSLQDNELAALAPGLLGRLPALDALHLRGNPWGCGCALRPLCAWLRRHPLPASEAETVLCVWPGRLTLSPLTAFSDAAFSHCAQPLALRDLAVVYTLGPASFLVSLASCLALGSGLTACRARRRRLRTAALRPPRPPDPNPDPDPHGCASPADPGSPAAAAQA

R275C/beta4 = test: as above; details: U2OS BacMam BK variants, at 30 µM
R275C/Slo1WT/beta2 = test: as above; details: U2OS BacMam BK variants, at 30 µM
[7] = viability loss in pontine glioma line – cell-based, SU-DIPG-XVII, MIPE5.0, CellTiter-Glo, qHTS, dose response (AID 1347060; cut-off not given, nearly all actives have AC50 up to about 26 µM); details: CellTiter-Glo ATP luminescence
[8] = viability loss in pontine glioma line – cell-based, SU-DIPG-IV, MIPE4.0, CellTiter-Glo, qHTS, dose response (AID 1347063; cut-off not given, nearly all actives have AC50 up to about 30 µM;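 note: compound exposure lasted 48 hours before the viability readout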); details: CellTiter-Glo ATP luminescence
[9] = growth inhibition of DIPG cells – cell-based, MIPE4.0 library, CellTiter-Glo luminescence, qHTS (AID 1347066; cut-off not given, nearly all actives have AC50 up to about 30 µM;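 note: cells exposed to compound for 48 hours before readout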); details: SU-DIPG-VI viability, CellTiter-Glo ATP luminescence
[10] = growth inhibition of DIPG cells – cell-based, MIPE5.0 library, qHTS (AID 1347068; cut-off not given, nearly all actives have IC50 up to about 30 µM); details: SU-DIPG-XXV viability
[11] = viability loss in pontine glioma line – cell-based, SU-DIPG-XIII, MIPE4.0, CellTiter-Glo, qHTS, dose response (AID 1347061; cut-off not given, nearly all actives have AC50 up to about 37 µM;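 note: cells exposed to compound for 48 hours before readout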); details: CellTiter-Glo ATP luminescence

Structure (SMILES): O=C(O)C(Cl)Cl
- fluorescence ratio [1]: 0.97
- inhibition [2]: -0.4%
- inhibition [3]: 0.67%
- fluorescence ratio [4]: 0.96
- remaining activity [5]: 99.4%
- log fold change Tl+ flux (F380Y/beta1): -0.0051
- log fold change Tl+ flux (F380Y/beta4): -0.0155
- log fold change Tl+ flux [6]: -0.0139
- log fold change Tl+ flux (R275C/beta4): -0.0167
- log fold change Tl+ flux (R275C/Slo1WT/beta2): -0.0385

Structure (SMILES): COc1cc(N)c(Cl)cc1C(=O)NC1CN2CCC1CC2 (stereo unspecified)
- fluorescence ratio [1]: 0.94
- inhibition [2]: -2.77%
- inhibition [3]: 9.91%
- fluorescence ratio [4]: 0.87
- remaining activity [5]: 124%

Structure (SMILES): C[N+]1(CCC(C(N)=O)(c2ccccc2)c2ccccc2)CCCCC1
- fluorescence ratio [1]: 1.01
- inhibition [2]: -1.98%
- inhibition [3]: -0.1%
- fluorescence ratio [4]: 0.95
- log fold change Tl+ flux (F380Y/beta1): -0.0163
- log fold change Tl+ flux (F380Y/beta4): -0.00383
- log fold change Tl+ flux [6]: 0.0152
- log fold change Tl+ flux (R275C/beta4): -0.0252
- log fold change Tl+ flux (R275C/Slo1WT/beta2): 0.0123

Structure (SMILES): CN[C@@H]1C[C@@H](c2ccc(Cl)c(Cl)c2)c2ccccc21
- fluorescence ratio [1]: 0.98
- inhibition [2]: -3.56%
- inhibition [3]: -3.95%
- fluorescence ratio [4]: 0.97
- remaining activity [5]: 118%
- log fold change Tl+ flux [6]: 0.0738

Structure (SMILES): CCC(COC(=O)c1cc(OC)c(OC)c(OC)c1)(c1ccccc1)N(C)C (stereo unspecified)
- fluorescence ratio [1]: 0.98
- inhibition [2]: -1.19%
- inhibition [3]: -0.87%
- fluorescence ratio [4]: 0.98
- log fold change Tl+ flux (F380Y/beta1): -0.135 (active)
- log fold change Tl+ flux (F380Y/beta4): -0.301 (active)
- log fold change Tl+ flux [6]: -0.141 (active)
- log fold change Tl+ flux (R275C/beta4): -0.198 (active)
- log fold change Tl+ flux (R275C/Slo1WT/beta2): -0.104 (active)

Structure (SMILES): CC(C)c1cccc(C(C)C)c1O
- fluorescence ratio [1]: 0.96
- inhibition [2]: -1.36%
- inhibition [3]: 4.1%
- fluorescence ratio [4]: 0.87
- outcome [7]: inactive
- outcome [8]: inactive
- outcome [9]: inactive
- outcome [10]: inactive
- log fold change Tl+ flux (F380Y/beta1): -0.0717
- log fold change Tl+ flux (F380Y/beta4): -0.00471
- log fold change Tl+ flux [6]: -0.0487
- log fold change Tl+ flux (R275C/beta4): -0.0411
- log fold change Tl+ flux (R275C/Slo1WT/beta2): -0.0465

Structure (SMILES): CC[C@@H](CO)NC(=O)[C@@H]1C=C2c3cccc4c3c(cn4C)C[C@H]2N(C)C1
- remaining activity [5]: 121%

Structure (SMILES): C=C1C[C@@H]2[C@H](CC[C@]3(C)C(=O)CC[C@@H]23)[C@@]2(C)C=CC(=O)C=C12
- fluorescence ratio [1]: 1.07
- inhibition [2]: 2.77%
- inhibition [3]: 2.98%
- fluorescence ratio [4]: 1.05
- outcome [7]: inactive
- outcome [11]: inactive
- outcome [9]: inactive
- log fold change Tl+ flux (F380Y/beta1): 0.059
- log fold change Tl+ flux (F380Y/beta4): 0.013
- log fold change Tl+ flux [6]: 0.0186
- log fold change Tl+ flux (R275C/beta4): 0.0226
- log fold change Tl+ flux (R275C/Slo1WT/beta2): 0.0155

Structure (SMILES): NP(N)(=O)NC(=O)c1ccc(F)cc1
- remaining activity [5]: 91.8%

Structure (SMILES): c1ccc2c(c1)OCC(C1=NCCN1)O2 (stereo unspecified)
- remaining activity [5]: 99.1%

Structure (SMILES): C#CCN(C)[C@H](C)Cc1ccccc1
- fluorescence ratio [1]: 0.95 and 0.99
- inhibition [2]: -5.15% and -7.73%
- inhibition [3]: 2.21% and -4.29%
- fluorescence ratio [4]: 0.9 and 0.99
- outcome [7]: inactive
- outcome [11]: inactive
- outcome [8]: inactive
- outcome [10]: inactive
- log fold change Tl+ flux (F380Y/beta1): 0.0474
- log fold change Tl+ flux (F380Y/beta4): 0.0201
- log fold change Tl+ flux [6]: 0.000386
- log fold change Tl+ flux (R275C/beta4): -0.0396
- log fold change Tl+ flux (R275C/Slo1WT/beta2): -0.00101

Structure (SMILES): COc1ccc(C(=O)N2CCCC2=O)cc1
- remaining activity [5]: 97.7%
- outcome [7]: inactive
- outcome [11]: inactive
- outcome [8]: inactive
- outcome [9]: inactive
- outcome [10]: inactive

Structure (SMILES): CN1CCN(C(=O)O[C@H]2c3nccnc3C(=O)N2c2ccc(Cl)cn2)CC1
- fluorescence ratio [1]: 1
- inhibition [2]: -4.09%
- inhibition [3]: -4.29%
- fluorescence ratio [4]: 1.03
- outcome [11]: inactive
- outcome [8]: inactive
- outcome [9]: inactive
- log fold change Tl+ flux (F380Y/beta1): -0.0113
- log fold change Tl+ flux (F380Y/beta4): -0.00667
- log fold change Tl+ flux [6]: -0.0271
- log fold change Tl+ flux (R275C/beta4): 0.00608
- log fold change Tl+ flux (R275C/Slo1WT/beta2): -0.0138

Structure (SMILES): CCOC(=O)c1cncn1C(C)c1ccccc1 (stereo unspecified)
- log fold change Tl+ flux (F380Y/beta1): 0.00176
- log fold change Tl+ flux (F380Y/beta4): 0.0301
- log fold change Tl+ flux [6]: -0.00742
- log fold change Tl+ flux (R275C/beta4): -0.000383
- log fold change Tl+ flux (R275C/Slo1WT/beta2): -0.0322

Structure (SMILES): CC[C@]1(O)CC[C@H]2[C@@H]3CCC4=CCCC[C@@H]4[C@H]3CC[C@@]21C
- fluorescence ratio [1]: 1.02
- inhibition [2]: -2.77%
- inhibition [3]: 1.44%
- fluorescence ratio [4]: 1.02
- log fold change Tl+ flux (F380Y/beta1): -0.128 (active)
- log fold change Tl+ flux (F380Y/beta4): -0.128 (active)
- log fold change Tl+ flux [6]: 0.141 (active)
- log fold change Tl+ flux (R275C/beta4): 0.243 (active)
- log fold change Tl+ flux (R275C/Slo1WT/beta2): 0.0508

Structure (SMILES): NC(=O)OCCCc1ccccc1
- fluorescence ratio [1]: 1.07
- inhibition [2]: 0.4%
- inhibition [3]: -1.64%
- fluorescence ratio [4]: 1.03
- log fold change Tl+ flux (F380Y/beta1): 0.00909
- log fold change Tl+ flux (F380Y/beta4): 0.0583
- log fold change Tl+ flux [6]: -0.0246
- log fold change Tl+ flux (R275C/beta4): -0.0265
- log fold change Tl+ flux (R275C/Slo1WT/beta2): 0.0397
